In published antibiotic growth screens (doi:10.1016/j.cell.2020.01.021):
In all, about 2,300 compounds were measured (“relative growth”: median about 1, lowest 2% from about 0.046 on). A selection follows.

Tested on: E. coli BW25113
Experiment: relative growth (fraction of control); higher = less inhibition
Details: 50 µM

Row | SMILES | relative growth
1 | CC12CCC3C(=CCc4cc(O)ccc43)C1CCC2=O (stereo unspecified) | 0.988
2 | CCC1OC(=O)C(C)C(OC2CC(C)(OC)C(O)C(C)O2)C(C)C(OC2OC(C)CC(N(C)C)C2O)C(C)(O)CC(C)C(=O)C(C)C(O)C1(C)O.CCCCCCCCCCCCCCCCCC(=O)O (stereo unspecified) | 0.665
3 | NCCCC(N)C(=O)O.NCCCC(N)C(=O)O.O=C(O)CCC(=O)C(=O)O | 1.09
4 | C=CC1CN2CCC1CC2C(O)c1ccnc2ccc(OC)cc12 (stereo unspecified) | 1.02
5 | Cc1ccsc1C=CC1=NCCCN1C.O=C(O)CC(O)(CC(=O)O)C(=O)O | 0.986
6 | CN(C)C1C(O)=C(C(N)=O)C(=O)C2(O)C(O)=C3C(=O)c4c(O)cccc4C(C)(O)C3CC12.Cl (stereo unspecified) | 0.0522
7 | CN1CCN(C2=Nc3ccccc3Oc3ccc(Cl)cc32)CC1.O=C(O)CCC(=O)O | 1.08
8 | C#CCCCCCCCCCCCC(O)CC(O)COC(C)=O.C=CCCCCCCCCCCCC(O)CC(O)COC(C)=O (stereo unspecified) | 1.03
9 | CCN(CC)CCOCCOC(=O)C1(c2ccccc2)CCCC1.O=C(O)CC(O)(CC(=O)O)C(=O)O | 1.08
10 | CN(C)CCC(c1ccc(Cl)cc1)c1ccccn1.O=C(O)C=CC(=O)O (stereo unspecified) | 0.967
11 | CCCCCCc1ccc(O)cc1O.Nc1c2ccccc2nc2ccccc12 | 0.591
12 | Cl.N[C@H](Cc1ccccc1)C(=O)O | 1
13 | O=C(O)C(O)C(O)C(=O)O.OCc1cccnc1 (stereo unspecified) | 1.06
14 | CNCC(O)C(O)C(O)C(O)CO.Cc1c(Nc2ncccc2C(=O)O)cccc1C(F)(F)F | 1.04
15 | CCCCCNC(=N)NN=Cc1c[nH]c2ccc(OC)cc12.O=C(O)C=CC(=O)O | 0.879
16 | CCN(CC)CCOCCOC(=O)C(CC)(CC)c1ccccc1.O=C(O)CC(O)(CC(=O)O)C(=O)O | 1.1

Row | SMILES | relative growth
17 | CN1CCCN=C1C=Cc1cccs1.O=C(O)c1cc2ccccc2c(Cc2c(O)c(C(=O)O)cc3ccccc23)c1O | 1.13
18 | CCC1OC(=O)CC(O)C(C)C(OC2OC(C)C(OC3CC(C)(O)C(O)C(C)O3)C(N(C)C)C2O)C(CC=O)CC(C)C(=O)C=CC(C)=CC1COC1OC(C)C(O)C(OC)C1OC.O=C(O)C(O)C(O)C(=O)O (stereo unspecified) | 1.09
19 | CC(=O)OC1CC2(C)C(CC(O)C3C4(C)CCC(O)C(C)C4CCC32C)C1=C(CCC=C(C)C)C(=O)O (stereo unspecified) | 1.12
20 | NNC(=O)c1ccncc1.Nc1ccc(C(=O)O)c(O)c1 | 0.943
21 | O=C(O)CCC(=O)O.O=C(OC1CN2CCC1CC2)N1CCc2ccccc2C1c1ccccc1 (stereo unspecified) | 1.02
22 | CCC(=O)OC1C(OC2C(C)C(OC3CC(C)(OC)C(O)C(C)O3)C(C)C(=O)OC(CC)C(C)(O)C(O)C(C)C(=O)C(C)CC2(C)O)OC(C)CC1N(C)C.CCCCCCCCCCCCOS(=O)(=O)O (stereo unspecified) | 0.953
23 | Oc1ccc(Cl)c2cccnc12 | 0.421
24 | CN1CCc2nc(C(=O)NC3CC(C(=O)N(C)C)CCC3NC(=O)C(=O)Nc3ccc(Cl)cn3)sc2C1.Cc1ccc(S(=O)(=O)O)cc1.O (stereo unspecified) | 1.01
25 | CC(=O)c1ccc2c(c1)N(CCCN1CCN(CCO)CC1)c1ccccc1S2.O=C(O)C=CC(=O)O | 1.17
26 | CC(=O)OCC(=O)C1(O)C(C)CC2C3CCC4=CC(=O)C=CC4(C)C3(F)C(O)CC21C (stereo unspecified) | 0.913
27 | OCC(O)C(O)C(OC1OC(CO)C(O)C(O)C1O)C(O)CO (stereo unspecified) | 0.991
28 | CC1CC2C3CCC4=CC(=O)C=CC4(C)C3(F)C(O)CC2(C)C1(O)C(=O)COP(=O)([O-])[O-].[Na+].[Na+] (stereo unspecified) | 1.1
29 | CN1C(C)(C)CCCC1(C)C.O=C(O)C(O)C(O)C(=O)O | 0.993
30 | CN(C)CCN(Cc1ccccc1)c1ccccn1.O=C(O)CC(O)(CC(=O)O)C(=O)O | 0.763
31 | CCC(=C(c1ccccc1)c1ccc(OCCN(C)C)cc1)c1ccccc1.O=C(O)CC(O)(CC(=O)O)C(=O)O | 0.642
